Most compounds without a hit are left out; they make up all but 11% or so of the library.
BAZ2B inh – blocks human BAZ2B; Q9UIF8; AID 504333; AlphaScreen BAZ2B-H3K14Ac peptide displacement; Potency, µM (doses to about 114 µM), inactives show top-dose activity change, negative = inhibition, most hits filed as inhibitors; 360,000 compounds, 4.4% hits; further: on the % scale 0 is the no-effect control and ±100 the full control effect; nearly all actives have a fitted effect of over 60% in size
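Compounds, titrated to a top concentration of 110 uM, were incubated 30 min at room temperature with preformed BAZ2B/acetyl-K14 H3 peptide complex (50 nM each). Proximity signal was measured by AlphaScreen after 20 min with beads.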
G9a block – G9a (human) methyltransferase inhibition. 350,000 compounds, 8.8% hits. Q96KQ7. Potency, µM (doses to about 102 µM), for inactives: top-dose activity, negative = inhibition, most hits filed as inhibitors. G9a H3K9 monomethylation, AlphaScreen, 2 h; further: on the % scale 0 is the no-effect control and ±100 the full control effect; nearly all actives have a fitted effect of over 75% in size
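Signal arises when biotinylated H3K9 peptide, once monomethylated, bridges streptavidin donor and antibody-captured acceptor beads. Enzyme at 20 nM was preincubated 15 min with test compounds; peptide 500 nM and SAM 20 uM then reacted for 2 h.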
HP1b binding inh – inhibitors of HP1-beta chromodomain binding to methylated histone tails; P83916; AlphaScreen HP1-beta / biotin-H3K9me3 peptide binding; Potency, µM (top dose mostly 114 µM), for the others: top-dose activity change, negative = inhibition, most hits filed as inhibitors; 390,000 compounds, 0.56% hits; AID 540317; further: nearly all actives have a fitted effect of over 70% in size
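AlphaScreen: HP1-beta (50 nM) preformed 30 min with biotin-H3(1-18)K9me3 peptide (50 nM) in PBS pH 7.4, 0.01% Tween-20. Compound added for 30 min at RT, then streptavidin donor/nickel chelate acceptor beads (10 ug/mL) for 30 min.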
VDR inh – inhibitors of human vitamin D receptor; P11473; 400,000 compounds, 0.93% hits; Potency, µM, for inactives: max response, negative = inhibition, actives largely listed as inhibitors; VDR-SRC2-3 peptide fluorescence polarization, 2 h; further: on the % scale 0 is the no-effect control and ±100 the full control effect
Target sequence (P11473 whole entry, looked up): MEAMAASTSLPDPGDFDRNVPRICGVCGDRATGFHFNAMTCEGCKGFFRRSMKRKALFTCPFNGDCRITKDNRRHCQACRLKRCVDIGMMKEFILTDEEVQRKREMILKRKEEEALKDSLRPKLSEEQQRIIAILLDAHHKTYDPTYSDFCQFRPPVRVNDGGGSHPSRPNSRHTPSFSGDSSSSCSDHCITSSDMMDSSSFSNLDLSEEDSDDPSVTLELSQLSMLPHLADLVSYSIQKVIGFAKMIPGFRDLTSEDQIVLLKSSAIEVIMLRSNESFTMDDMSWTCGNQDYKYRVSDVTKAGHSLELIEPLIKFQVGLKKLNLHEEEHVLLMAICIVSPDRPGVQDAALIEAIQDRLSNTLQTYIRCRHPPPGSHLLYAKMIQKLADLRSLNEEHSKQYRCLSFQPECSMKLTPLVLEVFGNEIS
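Two reagent solutions held at 4 deg C in the dark were dispensed, compounds pinned at 23 nl, and the mixture incubated 2 h at room temperature. Read-out: fluorescence polarization of VDR–SRC2-3 peptide binding.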
PLK1 PBD block – inhibitors of human PLK1 polo-box domain binding; 360,000 compounds, 2.8% hits; P53350; Potency, µM, for inactives: max response, negative = inhibition, most hits filed as inhibitors; Plk1 PBD binding of FITC phosphopeptide, fluorescence polarization; further: series mostly up to about 57 µM; on the % scale 0 is the no-effect control and ±100 the full control effect; nearly all actives have a fitted effect of over 65% in size
JMJD2A Tudor – inhibitors of human JMJD2A Tudor domain | O75164 | AlphaScreen JMJD2A-Tudor / H3K4me3 peptide binding | Potency, µM (doses to about 114 µM), for the others: at the top dose activity change, negative = inhibition, most hits filed as inhibitors | 390,000 compounds, 4.4% hits | AID 504339; further: on the % scale 0 is the no-effect control and ±100 the full control effect; nearly all actives have a fitted effect of over 50% in size
* = called active by the depositor; [ ] = another dose, or the depositor's remark. The call rests on the fitted dose curve; in most records, active means well fitted curve in the direction sought with a large enough effect; inconclusive means small, poorly fitted or top-dose-only effect, or another doubt; inactive means no such curve, though single readings can be large; an effect the other way counts as inactive or inconclusive. Potency means the concentration at half of the fitted maximal effect.

How did Cc1cccn2c(=O)c(/C=C3\SC(=S)NC3=O)c(NCCCN3CCOCC3)nc12 do in these assays?
BAZ2B inh: -37%; G9a block: 13µM*; HP1b binding inh: 20%; VDR inh: 10%; PLK1 PBD block: 14%; JMJD2A Tudor: -16%

What do the screens show for `N#Cc1ccccc1NS(=O)(=O)c1ccc(N2CCCCS2(=O)=O)cc1`?
BAZ2B inh: -10%; G9a block: 6%[12.7 µM]; HP1b binding inh: 31%; VDR inh: 16%; JMJD2A Tudor: -5%

What do the screens show for `COc1ccc2[nH]c(C)c(CCN(Cc3cccs3)C(=S)Nc3ccccc3)c2c1`?
BAZ2B inh: inconclusive; G9a block: inconclusive; HP1b binding inh: inconclusive; VDR inh: 4%; PLK1 PBD block: -21%; JMJD2A Tudor: inconclusive

Results for CN1CCN(c2ccccc2NC(=O)c2ccc([N+](=O)[O-])o2)CC1 ?
BAZ2B inh: inconclusive; HP1b binding inh: 19%; VDR inh: 8%; PLK1 PBD block: -27%; JMJD2A Tudor: -17%

Results for Cc1ccc(CSCC(=O)N2CCN(c3cc(Cl)ccc3C)CC2)cc1 ?
BAZ2B inh: 45%; G9a block: 11%[59 µM]; HP1b binding inh: 82%; VDR inh: -5%; JMJD2A Tudor: 25%

How did O=C(CSc1nnc(CNC(=O)c2c(F)cccc2F)o1)NCc1ccco1 do in these assays?
BAZ2B inh: 71µM*; HP1b binding inh: 7%; VDR inh: -2%; PLK1 PBD block: -14%; JMJD2A Tudor: -23%

How did CCCC(C)C(=O)Nc1nc(C)c(-c2csc(Nc3ccccc3OC)n2)s1 (stereo not drawn) do in these assays?
BAZ2B inh: inconclusive; G9a block: 7.9µM*; HP1b binding inh: -17%; VDR inh: -2%; PLK1 PBD block: -9%; JMJD2A Tudor: inconclusive

Results for COc1ccccc1NC(=O)CCN1CCN(C)CC1 ?
BAZ2B inh: 10%; G9a block: 50µM*; HP1b binding inh: 32%; VDR inh: -23%; PLK1 PBD block: -1%; JMJD2A Tudor: -1%

How did Cc1cccc(NNC(N)=S)c1 do in these assays?
BAZ2B inh: inconclusive; G9a block: 40µM*; HP1b binding inh: -16%; VDR inh: inconclusive; PLK1 PBD block: -15%; JMJD2A Tudor: -19%

What do the screens show for `COc1ccccc1NC(=O)CCNS(=O)(=O)c1ccc2c(c1)CC(C)N2C(=O)C1CC1` (stereo not drawn)?
BAZ2B inh: -11%; G9a block: -7%[59 µM]; HP1b binding inh: 19%; VDR inh: -8%; PLK1 PBD block: inconclusive; JMJD2A Tudor: -33%

What do the screens show for `CCCc1nn2c(=O)cc(COC(=O)c3ccco3)nc2s1`?
BAZ2B inh: -6%; G9a block: 15%[59 µM]; HP1b binding inh: 2%; VDR inh: 7%; JMJD2A Tudor: -17%

What do the screens show for `Nc1cc(N)cc(C(=O)OCC(=O)Nc2cc(S(=O)(=O)N3CCCCC3)ccc2Cl)c1`?
BAZ2B inh: 25µM*; G9a block: 32µM*; HP1b binding inh: 50µM*; VDR inh: -8%; PLK1 PBD block: -5%; JMJD2A Tudor: 35µM*

What do the screens show for `COc1ccccc1N1CC(C)(C)C(=O)N(C(=O)c2ccc(Cl)cc2)C1=S`?
BAZ2B inh: -34%; G9a block: 40µM*; HP1b binding inh: -6%; VDR inh: -9%; PLK1 PBD block: -4%; JMJD2A Tudor: inconclusive

Results for C=CS(=O)(=O)N(Cc1ccc(Cl)c(Cl)c1)C[C@@H](O)CO ?
HP1b binding inh: 34%; VDR inh: inconclusive; PLK1 PBD block: -9%; JMJD2A Tudor: -17%

How did CC1CCCC(NC(=O)c2cccc(S(=O)(=O)N3CCOCC3)c2)C1C (stereo not drawn) do in these assays?
PLK1 PBD block: -2%

Results for C/C=C/c1cc(CN2CCN(c3ccc(OC)cc3)CC2)c(O)c(OC)c1 ?
BAZ2B inh: 28µM*; G9a block: 35µM*; HP1b binding inh: 45µM*; VDR inh: -18%; PLK1 PBD block: -27%; JMJD2A Tudor: 45µM*

What do the screens show for `Cc1cc(F)ccc1S(=O)(=O)Nc1ncnc2sccc12`?
BAZ2B inh: -20%; G9a block: 22%; HP1b binding inh: 0%; VDR inh: -10%; PLK1 PBD block: 21µM*; JMJD2A Tudor: -2%[11.4 µM]

What do the screens show for `CCOC(=O)c1c(N2C(=O)C3C4C=CC(O4)C3C2=O)sc2c1CCCC2` (stereo not drawn)?
BAZ2B inh: -2%; G9a block: 1.8µM*; HP1b binding inh: inconclusive; VDR inh: -16%; PLK1 PBD block: -23%; JMJD2A Tudor: 56µM*

Results for CCc1nn2c(=O)cc(N3C(C)CNCC3C)nc2s1 (stereo not drawn) ?
JMJD2A Tudor: -15%
